D1 potentiator: Potentiators of Human D1 Dopamine Receptor: qHTS. D(1A) dopamine receptor (Homo sapiens), P21728. 360,000 tested, 0.036% active. AID 504651, 2011. HEK293 TREx D1 cells, calcium flux, dopamine EC20 potentiation. potentiation, % at 10 µM; in the data active = potentiation above about 30%; note: 0% is about no effect
D3 ag: qHTS of D3 Dopamine Receptor Agonist: qHTS; D(3) dopamine receptor (Homo sapiens), P35462; D3R DiscoveRx beta-arrestin cells, luminescence, 90 min; max activation, %; 410,000 tested, 0.58% active; AID 652048, 2013; in the data active = max activation above about 30%; note: 0% is about no effect
Target sequence (P35462 whole entry, looked up): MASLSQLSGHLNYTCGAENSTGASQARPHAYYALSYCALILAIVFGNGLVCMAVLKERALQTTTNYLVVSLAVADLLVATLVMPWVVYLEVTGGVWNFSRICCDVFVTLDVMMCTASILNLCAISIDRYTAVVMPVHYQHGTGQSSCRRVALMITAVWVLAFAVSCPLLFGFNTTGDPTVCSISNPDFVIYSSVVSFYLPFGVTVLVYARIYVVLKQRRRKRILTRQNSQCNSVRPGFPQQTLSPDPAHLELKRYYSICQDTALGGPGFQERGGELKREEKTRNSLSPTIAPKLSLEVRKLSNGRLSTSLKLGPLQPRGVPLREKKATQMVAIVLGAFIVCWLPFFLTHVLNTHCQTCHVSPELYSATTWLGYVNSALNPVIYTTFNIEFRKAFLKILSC
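Agonist-mode cell screen: cells plated at 1500/well and incubated overnight at 37 °C, then exposed to library compounds for 90 min at 37 °C. Detection reagent was added for 30–60 min at room temperature, and luminescence was read.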
D3 antag: qHTS of D3 Dopamine Receptor Antagonist: qHTS; D(3) dopamine receptor (Homo sapiens), P35462; D3R cells, DiscoveRx beta-arrestin luminescence, antagonist mode; hits give low values; max response, negative = inhibition, %; 360,000 tested, 2.5% active; AID 652054, 2013; in the data active = max response below about -50%; inconclusive = no clear call, values can overlap the other calls; note: % is set by controls: 0 for no effect and ±100 for the full control effect
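Cells expressing the human receptor were seeded at 1500 cells/well, incubated overnight at 37 degrees C in 5% CO2, then exposed to library compounds with dopamine controls for 90 minutes at 37 degrees C before luminescent detection.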
D1 agonist: Allosteric Agonists of the Human D1 Dopamine Receptor: qHTS; 360,000 tested, 1% active; activation, % at 2 µM; AID 504660, 2011; HEK293 T-REx D1 cells, calcium flux, agonist mode; D(1A) dopamine receptor (Homo sapiens), P21728; in the data active = activation above about 30%; note: 0% is about no effect
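Agonism was scored from calcium flux recorded over 180 s (1 read/s) after pintool compound addition, following a 10-cycle baseline. Cells were inducible force-coupled HEK293 TREx D1, plated overnight at 30 C and loaded with no-wash calcium dye.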
D1 antag: Antagonist of Human D 1 Dopamine Receptor: qHTS; D(1A) dopamine receptor (Homo sapiens), P21728; 360,000 tested, 3.2% active; activity change, negative = inhibition, % at 10 µM; HEK293 TREx D1 cells, calcium flux, dopamine EC80; hits give low values; in the data active = activity change below about -30%; note: % is set by controls: 0 for no effect and ±100 for the full control effect
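Inducible Hek293 Trex D1 cells (tetracycline, overnight, 30 C). Calcium dye 30–90 min RT. Antagonist mode: EC80 dopamine added after 180 s compound read.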
An asterisk follows results filed as active; ? = inconclusive; · = not tested or not shown. An excerpt weighted towards active compounds, which were near 6% of everything screened.

SMILES | D1 potentiator | D3 ag | D3 antag | D1 agonist | D1 antag
Cc1cc(C)c(NC(=O)C2=COCCO2)c(C)c1 | -7 | 6 | -1 | 0 | -33*
CCCC(=O)Nc1ccc(C(=O)/C=C/c2ccc(SC)cc2)cc1 | -13 | -3 | -16 | 16 | -48*
O=C(CSc1nnc(C2CC2)n1C1CC1)N1CCN(c2ccc(O)cc2)CC1 | · | 0 | -2 | · | ·
CCN(CC)C(=O)c1nn(-c2ccc(OC)cc2)c(=O)c2c(N)scc12 | -4 | · | · | 2 | -12
Cc1ncc(CN2CCN(Cc3ccccc3)C(CCO)C2)s1 (centres undefined) | 5 | -17 | -20 | 0 | -6
COc1ccc(CN2C(=O)[C@@H]3C(c4ccc(F)cc4)=NO[C@@H]3C2=O)cc1 | -9 | -1 | 14 | 5 | -37*
O=S(=O)(c1ccc(OC(F)(F)F)cc1)N1CCC(O)(c2cccc(C(F)(F)F)c2)CC1 | -6 | 1 | 2 | 34* | -5
Cc1cc(C)nc(SCC(=O)Nc2nc(-c3ccccc3)c(-c3ccccc3)o2)n1 | -12 | 33* | 43 | 3 | -19
CCN(CC)C(=O)CC(c1cc(OC)c(OC)c(OC)c1)c1c(OC)cc(OC)c2c(-c3ccccc3)cc(=O)oc12 (centres undefined) | -9 | -7 | -26 | 2 | -100*
CC(C)(C)OC(=O)NCc1ccc(CNC(=O)c2nc[nH]c2C(=O)NCc2ccccc2)cc1 | -2 | 12 | 21 | 1 | -53*
CCc1ccc(OCC(=O)N(Cc2ccc(Cl)cc2)C2CCS(=O)(=O)C2)cc1 (centres undefined) | -1 | -17 | · | 6 | 15
O=C(O)c1ccc2c(c1)C(=O)N([C@@H](C(=O)O)C(c1ccccc1)c1ccccc1)C2=O | 1 | · | · | 3 | -8
CCC(=O)NC(c1ccc([N+](=O)[O-])cc1)c1c(O)ccc2ccccc12 (centres undefined) | 0 | -7 | -28 | 13 | -37*
COc1cccc(Cn2c(=O)n(-c3cccc(Cl)c3)c(=O)c3c4c(sc32)CN(C(C)=O)CC4)c1 | -5 | -4 | · | 2 | -25
O=C(O)CC1Cc2ccccc2C1C(=O)O (centres undefined) | · | -8 | 28 | · | ·
CN1C(=O)[C@H]2[C@@H](/C=C/c3ccccc3)N3C(=O)CN(Cc4ccc(-c5ccccc5)cc4)C(=O)[C@@]3(Cc3ccccc3)[C@H]2C1=O | -8 | 0 | -22 | 5 | 2
CCN(CC)S(=O)(=O)c1cc(C(=O)Nc2cccnc2)ccc1Cl | -1 | 12 | 15 | 1 | ·
Cc1c(NC(=O)COC(=O)C2CC3C=CC2C3)c(=O)n(-c2ccccc2)n1C (centres undefined) | -3 | -6 | -76* | 0 | 8
CC(C)c1ccc(NC(=O)c2cnc3sc(N4CCCC4)nn3c2=O)cc1 | -3 | 13 | · | 17 | -30
CCn1nc(C)c(CCN(C)C(=O)Nc2cccc(Cl)c2C)c1C | -1 | 0 | · | -2 | 0
Cc1ccc(OCC(=O)Nc2ccc3nn(-c4ccc(Cl)cc4)nc3c2)cc1 | -1 | 3 | · | 0 | -14
Cc1oc(-c2ccc(Cl)cc2)nc1CN1CCC(C(=O)NCCCN2CCCC(C)C2)CC1 (centres undefined) | -5 | -7 | -15 | 4 | -30*
CCOc1ccc(NC(=O)COc2ccc(-n3cnnn3)cc2)cc1 | -4 | 6 | 5 | -1 | -13
CCCCCn1c(=O)[nH]c2cc(C(=O)NCc3ccc(C)cc3)ccc2c1=O | 0 | 10 | · | 2 | 4
COc1ccc(S(=O)(=O)N(C)C[C@H]2Oc3ncc(C#CC4(O)CCCC4)cc3C(=O)N([C@@H](C)CO)C[C@@H]2C)cc1 | · | -4 | -23 | · | ·
COc1ccc(CNc2nc3ccccc3n2CCN2CCCCC2)c(OC)c1 | -9 | -15 | ? | 13 | -41*
O=[N+]([O-])c1ccc(S(=O)(=O)Nc2nc3ccccc3nc2Nc2ccccc2)cc1 | -7 | -3 | -2 | 0 | 0
CC(C)(C)C(=O)N1CCN(c2nc3ccc(Cl)cc3s2)CC1 | -3 | 17 | 7 | 3 | -43*
CCc1ccc2oc(C(=O)Nc3cc(Cl)ccc3OC)cc(=O)c2c1 | -1 | 1 | · | 1 | -48*
CC(C)C[C@H]1CN([C@@H](Cc2ccccc2)CN2CCC[C@@H]2CN2C(=O)C(=O)NC[C@@H]2Cc2ccccc2)C(=O)C(=O)N1CCc1ccccc1 | · | -15 | -65* | · | ·

High-throughput results from PubChem BioAssay.
